Assay [1] in a line: growth inhibition of DIPG glioma cells, dose response, cell-based, SU-DIPG-XVII, MIPE5.0, CellTiter-Glo, qHTS (AID 1347060).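 As to AC50: cells exposed to compound for 48 hours before viability readout.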 As to conditions: SU-DIPG-XVII viability, CellTiter-Glo ATP luminescence. For orientation: In ATP-based viability assays light output follows the ATP content of the culture.
Assay [2] can be described thus: viability loss in pontine glioma line – cell-based, SU-DIPG-XXV, MIPE5.0, CellTiter-Glo, qHTS, dose response (AID 1347065).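 Also: cells exposed to compound for 48 hours before ATP readout.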 As to conditions: CellTiter-Glo ATP luminescence.
Assay [3] in a line: JHH-DIPG-1 glioma cell viability, MIPE5.0 library, CellTiter-Glo luminescence, qHTS (AID 1347067).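 Also: cells exposed to compound for 48 hours before readout.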 As to conditions: JHH-DIPG-1 glioma viability, CellTiter-Glo ATP luminescence.
Assay [4] is described as follows: SU-DIPG-XXV glioma cell viability, MIPE5.0 library, qHTS (AID 1347068; cut-off not given, nearly all actives have IC50 up to about 30 µM;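 as to IC50: cells exposed to compound for 48 hours before viability readout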). (In general: qHTS replaces the single test concentration by a dilution series.)
The nature of assay [5]: SU-DIPG-VI glioma cell viability, MIPE4.0 library, CellTiter-Glo luminescence, qHTS (AID 1347066; cut-off not given, nearly all actives have AC50 up to about 30 µM;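 also: cells exposed to compound for 48 hours before readout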). As to conditions: CellTiter-Glo ATP luminescence.
Assay [6] is described as follows: modifiers of HSF1 nuclear foci, imaging, Selleck Cancer Library (AID 1347162; in the data active = plate-normalised HSF1 focus index below about 0.46). Particulars: human cells, at 10 µM; SSMD: measured here: HSF1 foci SSMD mean; cell count: measured here: cell number; plate-normalised HSF1 focus index: stronger effect = lower value.
Assay [7] is described as follows: ovarian cancer cell viability with rucaparib, profiling panel, oncology-focused library, rucaparib conditional (AID 1508598;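 active = normalized viability below 100% at a tested concentration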). Particulars: patient-derived ovarian cancer cells, CellTiter-Glo viability, 144 h, stronger effect = lower value.

Inconclusive results are not listed. Calls of active or inactive are those of the source. Unless noted, the limit is not given here; nearly all actives have AC50 up to about 26 µM.

`COCCNc1cc(NC(=O)N2CCCc3cc(CN4CCN(C)CC4=O)c(C=O)nc32)ncc1C#N`: the outcome in assay [1], in assay [2], in assay [3] and in assay [4] was inactive.

Take `COc1ccc2c(c1)CC[C@@H](CN(C)CC(=O)O)[C@H]2c1ccccc1`: the molecule was classed as inactive in assay [1], in assay [2], in assay [5], in assay [3] and in assay [4].

For `COc1c(C)cc(NC(=O)c2nn(Cc3ccc(F)cc3)c3c2CN(C(=O)c2ccc[nH]2)C[C@]3(C)C(N)=O)cc1C`, the molecule was classed as inactive in assay [1], in assay [2] and in assay [3].

Take `Cc1c(F)cc(C(=O)NC2CC2)cc1-c1c(F)cn2c(C(C)(C)C)nnc2c1F`: the molecule was classed as inactive in assay [1], in assay [2], in assay [3] and in assay [4].

In the case of `CCc1c(C(=O)NNC(=O)[C@@H](O)c2cc(F)cc(F)c2)ccc(O)c1C`, the outcome in assay [1], in assay [2] and in assay [3] was inactive.

Take `Cc1c(-c2ccnn2C)cc(C(=O)NCc2ccc(S(C)(=O)=O)cn2)c(=O)n1-c1cccc(C(F)(F)F)c1`: the call in assay [1], in assay [2] and in assay [3] was inactive.

For orientation: AC50 means the concentration at which the activity in the assay is half-maximal. For orientation: IC50 means the concentration needed to halve the response being measured. For `C[C@H]1CNC(=O)c2cnn3ccc(nc23)N[C@H](C)c2cc(F)ccc2O1`, the figures for the AC50 in assay [1], in assay [2] and in assay [3] were 1.05 µM (active), 0.934 µM (active) and 1.48 µM (active), respectively. Besides, the IC50 in assay [4] is 2.95 µM (active).

Consider `Nc1cc(COc2c(Cl)cc(C[C@H](N)C(=O)O)cc2Cl)c2oc(-c3ccccc3)nc2c1`, for which the molecule was classed as inactive in assay [1], in assay [2], in assay [3] and in assay [4].

With `CCOc1cc(C(=O)N2CCC(N3CCN(C)CC3)CC2)ccc1Nc1ncc2c(n1)N(C1CCCC1)c1ccccc1C(=O)N2C`, the AC50 was 23.5 µM (active) in assay [1], 20.9 µM (active) in assay [2] and 26.3 µM (active) in assay [3]. Moreover, the IC50 in assay [4] is 20.9 µM (active).

In the case of `CCCS(=O)(=O)c1nc(NC2CC2)cc(-c2ccc3c(ccn3C3CC(C)(C)NC(C)(C)C3)c2)n1`, the AC50 in assay [1] was 3.93 µM (active); in assay [2], 2.78 µM (active); in assay [3], 2.78 µM (active). In addition, the half-inhibitory concentration (IC50) in assay [4] was 3.12 µM (active).

With `Cc1cnc(NC(=O)c2cc(Oc3cnc(C(=O)N(C)C)nc3)c3cc(C)oc3c2)cn1`, the call in assay [1], in assay [2], in assay [3] and in assay [4] was inactive.

As for `Cn1c(-c2ccccc2C(F)(F)F)nnc1C12CCC(c3noc(C4CC(F)(F)C4)n3)(CC1)CC2`, the molecule was classed as inactive in assay [1], in assay [2], in assay [3] and in assay [4].

Take `Cn1nccc1Nc1nccc(-c2cc3c(s2)C(C)(C)N(CCN2CCOCC2)C3=O)n1`: the results for the AC50 in assay [1], in assay [2] and in assay [3] were 5.25 µM (active), 10.5 µM (active) and 2.09 µM (active), respectively. The molecule was classed as inactive in assay [4].

As to `COc1cc2c(NC3CCN(C)CC3)nc(N3CCCN(C)CC3)nc2cc1OCCCN(C)C`, the call in assay [1], in assay [2], in assay [3] and in assay [4] was inactive.

For the molecule `CCC[C@H](N[C@H]1CCc2cc(F)cc(F)c2C1)C(=O)Nc1cn(C(C)(C)CNCC(C)(C)C)cn1`, the AC50 was 33.2 µM (active) in assay [1], 18.6 µM (active) in assay [2] and 23.5 µM (active) in assay [3].

For the molecule `O=C1NC(=O)[C@@H](c2c[nH]c3ccccc23)[C@H]1c1cn2c3c(cccc13)CCC2`, the values for the AC50 in assay [1], in assay [2] and in assay [3] were 0.525 µM (active), 0.742 µM (active) and 1.66 µM (active), respectively.

As to `Oc1ccc([C@@H]2Oc3ccc(O)cc3[C@@H]3CCC[C@@H]32)cc1`, the AC50 in assay [1] was 13.2 µM (active); in assay [2], 11.8 µM (active). For the same molecule, the molecule was classed as inactive in assay [5].

With `CCN(C)S(=O)(=O)Nc1ccc(F)c(C(=O)c2c[nH]c3ncc(-c4cnc(C5CC5)nc4)cc23)c1F`, the AC50 was 14.8 µM (active) in assay [1], 7.42 µM (active) in assay [2] and 16.6 µM (active) in assay [3]. In addition, the IC50 in assay [4] was 16.6 µM (active).

Turning to `NC(=O)[C@H]1CCS[C@@H]2C[C@]3(CCCN3C(=O)Cc3ccc(NC(=O)COc4ccc(Cl)cc4Cl)cc3)C(=O)N12`, the AC50 was 4.17 µM (active) in assay [1], 10.5 µM (active) in assay [2] and 16.6 µM (active) in assay [3].

On to `COc1cc(N2CCN(C)CC2)ccc1Nc1ncc2c(n1)N(C)c1ccccc1C(=O)N2C`, for which the AC50 in assay [1] was 18.6 µM (active); in assay [2], 18.6 µM (active); in assay [3] it was 14.8 µM (active).

For the molecule `COc1ccc2[nH]c(C(=O)N3CCC(CC(C)(C)O)CC3)cc2c1`, the result in assay [1], in assay [2] and in assay [3] was inactive.

Take `Cc1nnc(C[C@@H]2C=C(c3ccc(Cl)cc3)c3ccccc3-n3c(C)nnc32)o1`: the AC50 in assay [1] was 26.3 µM (active); in assay [2], 14.8 µM (active); in assay [3] it was 18.6 µM (active).

Consider `COc1ccc2[nH]c3c(c2c1)CCN[C@]31CS[C@@H]2c3c(OC(C)=O)c(C)c4c(c3[C@H](COC1=O)N1[C@@H]2[C@H]2c3c(cc(C)c(OC)c3O)C[C@@H]([C@@H]1O)N2C)OCO4`, for which the AC50 in assay [1] was 0.000959 µM (active); in assay [2] it was 0.0034 µM (active); in assay [3], 0.00135 µM (active).

Take `O=C([O-])C[O-].[Pt+2]`: the outcome in assay [1], in assay [2], in assay [3] and in assay [4] was inactive.

For the molecule `COc1cccc(-c2c(C)n(Cc3c(F)cccc3C(F)(F)F)c(=O)n(C[C@H](NCCCC(=O)O)c3ccccc3)c2=O)c1F`, the result in assay [1], in assay [2], in assay [3] and in assay [4] was inactive.

As to `COc1cc(-c2cn(C)c(=O)c3cnccc23)c(OC)cc1CN(C)C`, the outcome in assay [1], in assay [2], in assay [3] and in assay [4] was inactive.

Take `C[C@]1(C(=O)N(CCCC(=O)O)Cc2cccc(Cl)c2)CCN1C(=O)c1csc2ccccc12`: the molecule was classed as inactive in assay [1], in assay [2], in assay [3] and in assay [4].

Turning to `CNc1nc(C)nc(N[C@H]2CCC[C@@H](C(=O)NCc3ccc(C#N)cc3C(F)(F)F)C2)n1`, the result in assay [1], in assay [2], in assay [3] and in assay [4] was inactive.

As to `Cn1cc(C2=C(c3cn(C)c4cc([N+](=O)[O-])ccc34)C(=O)NC2=O)c2ccccc21`, the AC50 in assay [1] is 0.332 µM (active); in assay [2], 0.263 µM (active); in assay [3], 0.468 µM (active). Besides, the IC50 in assay [4] is 4.68 µM (active).

Usually viability stands for a per cent measure of how many cells are alive, often set against a control. `C[C@@H](Oc1cc(-n2cnc3ccc(CN4CCN(C)CC4)cc32)sc1C(N)=O)c1ccccc1C(F)(F)F`: the half-maximal activity concentration (AC50) in assay [1] was 0.0525 µM (active); in assay [2], 0.0372 µM (active); in assay [5], 18.7 µM (active). The molecule also came in with an SSMD in assay [6] of 1.17. For the same molecule, the cell count in assay [6] was 6420. Besides, the plate-normalised HSF1 focus index in assay [6] was 1.06 (inactive). For the same molecule, the viability in assay [7] (at 0.000305 µM, OCI-C5x cells, with rucaparib 10 µM, 100% = cells with rucaparib alone) is 99.2% (active); in assay [7] (at 0.000305 µM, OCI-C5x cells, without rucaparib), 88.3% (active); in assay [7] (at 0.000305 µM, OCI-P5x cells, with rucaparib 20 µM, 100% = cells with rucaparib alone), 87% (active); in assay [7] (at 0.000305 µM, OCI-P5x cells, without rucaparib), 33.3% (active); in assay [7] (at 0.00122 µM, OCI-C5x cells, with rucaparib 10 µM, 100% = cells with rucaparib alone), 92.1% (active); in assay [7] (at 0.00122 µM, OCI-C5x cells, without rucaparib), 72.7% (active). Also, the viability in assay [7] (at 0.00122 µM, OCI-P5x cells, with rucaparib 20 µM, 100% = cells with rucaparib alone) is 73.8% (active); in assay [7] (at 0.00122 µM, OCI-P5x cells, without rucaparib), 22% (active); in assay [7] (at 0.00488 µM, OCI-C5x cells, with rucaparib 10 µM, 100% = cells with rucaparib alone) it was 76.5% (active); in assay [7] (at 0.00488 µM, OCI-C5x cells, without rucaparib), 44% (active); in assay [7] (at 0.00488 µM, OCI-P5x cells, with rucaparib 20 µM, 100% = cells with rucaparib alone), 73.2% (active); in assay [7] (at 0.00488 µM, OCI-P5x cells, without rucaparib), 18% (active). Besides, the viability is 46.7% (active) in assay [7] (at 0.0195 µM, OCI-C5x cells, with rucaparib 10 µM, 100% = cells with rucaparib alone); 33.6% (active) in assay [7] (at 0.0195 µM, OCI-C5x cells, without rucaparib); 62.1% (active) in assay [7] (at 0.0195 µM, OCI-P5x cells, with rucaparib 20 µM, 100% = cells with rucaparib alone); 13.6% (active) in assay [7] (at 0.0195 µM, OCI-P5x cells, without rucaparib); 41.7% (active) in assay [7] (at 0.0781 µM, OCI-C5x cells, with rucaparib 10 µM, 100% = cells with rucaparib alone); 30.9% (active) in assay [7] (at 0.0781 µM, OCI-C5x cells, without rucaparib). Also, the viability was 62.6% (active) in assay [7] (at 0.0781 µM, OCI-P5x cells, with rucaparib 20 µM, 100% = cells with rucaparib alone); 15.3% (active) in assay [7] (at 0.0781 µM, OCI-P5x cells, without rucaparib); 34.4% (active) in assay [7] (at 0.313 µM, OCI-C5x cells, with rucaparib 10 µM, 100% = cells with rucaparib alone); 22.2% (active) in assay [7] (at 0.313 µM, OCI-C5x cells, without rucaparib); 70.6% (active) in assay [7] (at 0.313 µM, OCI-P5x cells, with rucaparib 20 µM, 100% = cells with rucaparib alone); 13.4% (active) in assay [7] (at 0.313 µM, OCI-P5x cells, without rucaparib). Also, the viability is 38.1% (active) in assay [7] (at 1.25 µM, OCI-C5x cells, with rucaparib 10 µM, 100% = cells with rucaparib alone); 28.8% (active) in assay [7] (at 1.25 µM, OCI-C5x cells, without rucaparib); 62.3% (active) in assay [7] (at 1.25 µM, OCI-P5x cells, with rucaparib 20 µM, 100% = cells with rucaparib alone); 15.1% (active) in assay [7] (at 1.25 µM, OCI-P5x cells, without rucaparib); 51.4% (active) in assay [7] (at 5 µM, OCI-C5x cells, with rucaparib 10 µM, 100% = cells with rucaparib alone); 3.97% (active) in assay [7] (at 5 µM, OCI-C5x cells, without rucaparib). Besides, the viability in assay [7] (at 5 µM, OCI-P5x cells, with rucaparib 20 µM, 100% = cells with rucaparib alone) was 0.676% (active); in assay [7] (at 5 µM, OCI-P5x cells, without rucaparib), 11.4% (active).

(Values after PubChem BioAssay.)
